KKLEB tox: cytotoxicity in KKLEB CF airway cells, primary screen, cytotoxicity control for CF NF-kB inhibitor project, cell-based, uHTS, fluorescence assay plates | KKLEB CF airway cells viability, ATPlite luminescence, overnight; hits give low values; cells stimulated with P. aeruginosa culture filtrate | activity change (cytotoxicity), % at 5 µM | 360,000 tested, 0.36% active | AID 602141, 2011;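 active = corrected activity change at or below -50% at 5 µM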
TROY NFkB inh: inhibitors of TROY-driven NF-kB signaling, primary screen, Q293 LMP1-TROYcd cells, NF-kB luciferase, uHTS. 360,000 tested, 0.98% active. Q293 LMP1-TROYcd NF-kB luciferase reporter, 4 h. inhibition, % at 10 µM;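 active = compounds whose plate-normalised and pattern-corrected inhibition of the luciferase reporter signal at the single screening dose is 50% or more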
CF NFkB inh: inhibitors of PAF-induced NF-kB signaling, primary screen, cell-based, GFP fluorescence, uHTS. KKLEB NF-kB-GFP reporter, GFP fluorescence overnight. inhibition, % at 5 µM. 360,000 tested, 0.86% active. AID 588850, 2011;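 active = at least 50% inhibition at 5 µM, scaled per plate between neutral and stimulator controls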;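 also: PAF is a Pseudomonas aeruginosa culture filtrate used as stimulus; plate controls were PAF-stimulated DMSO wells for no effect and unstimulated DMSO wells for full effect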
TWEAK Fn14 block: inhibitors of TWEAK-Fn14 signaling, primary screen, luciferase reporter cells, uHTS; 360,000 tested, 2% active; inhibition, % at 10 µM; TWEAK-stimulated Fn14 reporter cells, luciferase luminescence, 8 h; in the data active = inhibition above about 50%
Peg3 prom inh: Peg3 promoter-driven luciferase inhibitors, primary screen, cell-based, HeLa, luciferase luminescence. HeLa PEG-Prom luciferase reporter, overnight. inhibition, % at 20 µM. 360,000 tested, 1.7% active;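 active = inhibition of at least 50% at 20 µM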
HIF-2a block: HIF-2a reporter inhibitors, primary screen, luminescence, 786-0 RCC cells; 786-0 RCC cells HIF-2a reporter, luciferase luminescence, overnight; inhibition, % at 18.8 µM; 360,000 tested, 0.72% active; AID 624352, 2012;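 active = inhibition of the luminescence signal of 40% or more relative to plate controls, in a single-dose primary screen at 18.75 µM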
* marks the source's active call; other numbers are inactive results; . = no result given. The list is not random: actives were taken first. Their share in the collection is about 3.9%.

SMILES	KKLEB tox	TROY NFkB inh	CF NFkB inh	TWEAK Fn14 block	Peg3 prom inh	HIF-2a block
OC(c1ccc(Cl)cc1Cl)C(Cc1cccnc1)n1cncn1 (centres undefined)	-3.7	-11.2	9.1	-6.0	10.0	5.2
CCCc1ccc(-c2cc(C(=O)N3CCN(c4ccccn4)CC3)c3ccccc3n2)cc1	-75.6*	48.0	12.3	32.2	-40.2	-121.9
Cc1cccc(C)c1-n1c(C)cc(/C=N\Nc2ccc([N+](=O)[O-])cn2)c1C	-1.9	.	-22.8	79.7*	-42.5	-23.9
Cc1ccc(C2=NN(C(=S)Nc3ccccc3)C(c3ccco3)C2)cc1 (centres undefined)	-3.5	56.8*	4.5	48.4	-333.6	-205.9
O=C(NCc1ccccc1)C1CCC(CNc2c(N3CCCCC3)c(=O)c2=O)CC1 (centres undefined)	14.1	4.4	-21.3	-20.8	5.2	10.6
CC(NC(=O)CCC(=O)NCc1ccc(F)cc1)c1ccccc1 (centres undefined)	-7.3	-7.6	4.0	8.9	7.5	9.8
CCCOc1ccc(C(=O)Nc2cc(S(=O)(=O)N3CCOCC3)ccc2N2CCN(CC)CC2)cc1OC	-9.5	1.0	2.8	-9.8	-22.5	15.8
Cc1occc(=O)c1O	-88.4*	-2.7	-16.9	5.4	-4.6	-1.4
CC(=O)c1c(C)[nH]c(C(=O)OCC(=O)NCc2ccc(Cl)cc2)c1C	2.2	37.0	-14.2	14.4	21.2	22.2
CC(Sc1ncc(C(F)(F)F)cc1Cl)C(=O)NCC1CCCO1 (centres undefined)	0.9	23.2	3.7	-7.9	12.8	10.7
COc1ccc(CC2=CC(=O)c3ccccc3C2=O)cc1	12.3	0.6	51.7*	29.3	47.3	21.7
CN1C(=O)CN(CCN2CC(=O)N(C)C(=O)C2)CC1=O	-1.5	9.9	-19.0	-19.6	4.2	4.0
COc1ccc(OC)c(NC(=O)c2cccc(N3C(=O)C4C5CCC(C5)C4C3=O)c2)c1 (centres undefined)	-0.3	8.4	1.6	11.9	18.6	3.9
CC(=O)Oc1ccc2c(=O)c(-c3nc4ccccc4s3)coc2c1	-8.4	53.4*	-30.4	82.7*	-72.9	-35.1
CC12C=CC(=O)C=C1CCC1C3CCC(O)(C(=O)CO)C3(C)CC3OC312 (centres undefined)	9.7	0.1	-2.7	3.4	12.9	24.2
O=C(COC(=O)Cc1ccccc1[N+](=O)[O-])NCc1ccc(F)cc1	7.7	1.8	7.0	-2.9	4.5	11.0
COc1ccc(C(C#N)N2CCOCC2)cc1 (centres undefined)	-0.8	34.9	1.5	-33.5	-115.4	-50.0
COc1cccc(N=Nc2ccc3ccccc3c2O)c1	-30.1	58.4*	-18.2	74.6*	-114.1	-72.8
Oc1c(Br)cc(Br)cc1C=Nc1ccc2c(c1)OCCO2	18.4	67.3*	36.4	65.1*	23.6	9.2
O=C(/C=C/c1cccc([N+](=O)[O-])c1)c1ccc([N+](=O)[O-])o1	-88.7*	72.5*	97.0*	97.9*	100.2*	43.5*
Cc1c(C(=O)O)nn(-c2cccc(C(F)(F)F)c2)c(=O)c1C#N	6.9	14.2	8.8	-1.0	4.2	13.8
CCOC(=O)c1c(C)[nH]c(C(=O)NNC(=O)c2ccccc2)c1C	13.8	-25.3	-16.0	52.9*	-145.0	-117.2
COc1ccc([C@H]2CC(=O)C=C(c3cccc(Br)c3)C2)cc1OC	-31.6	19.3	35.3	7.3	18.9	6.8
COC(=O)c1cc(S(=O)(=O)NCCc2ccc(Cl)cc2)c[nH]1	-8.5	12.0	50.7*	40.9	-330.0	17.9
Cc1cc(C(=O)NC2CCCc3c2cnn3-c2ccc(C(C)(C)C)cc2)nn1C (centres undefined)	9.1	38.6	-9.4	60.5*	-6.3	1.6
O=C(Nc1cccc(Br)c1)c1ccc(Cl)c(S(=O)(=O)N2CCOCC2)c1	8.1	45.4	-5.7	77.2*	8.1	-106.0
O=C(COc1ccc(Cl)cc1Cl)NC(=S)N1CCCc2ccccc21	5.2	9.8	-20.4	57.8*	-44.6	-106.1
CCOC(=O)c1ccccc1NC(=O)C1CCN(c2ncnc3sc(C)c(C)c23)CC1	-12.3	1.3	25.5	-22.2	16.5	-0.3
